An excerpt weighted towards active compounds, which were near 1.7% of everything screened.
GLP-1R agonist – agonists of human GLP-1 receptor | HEK293 GLP-1R CRE-luciferase, luminescence, 4-6 h; cells express a hypersensitive GLP-1R form | Potency, µM (highest dose often 45.6 µM), hits mostly activators | 0.007% of 380,000 active | AID 624172
Target sequence (P43220 whole entry, looked up): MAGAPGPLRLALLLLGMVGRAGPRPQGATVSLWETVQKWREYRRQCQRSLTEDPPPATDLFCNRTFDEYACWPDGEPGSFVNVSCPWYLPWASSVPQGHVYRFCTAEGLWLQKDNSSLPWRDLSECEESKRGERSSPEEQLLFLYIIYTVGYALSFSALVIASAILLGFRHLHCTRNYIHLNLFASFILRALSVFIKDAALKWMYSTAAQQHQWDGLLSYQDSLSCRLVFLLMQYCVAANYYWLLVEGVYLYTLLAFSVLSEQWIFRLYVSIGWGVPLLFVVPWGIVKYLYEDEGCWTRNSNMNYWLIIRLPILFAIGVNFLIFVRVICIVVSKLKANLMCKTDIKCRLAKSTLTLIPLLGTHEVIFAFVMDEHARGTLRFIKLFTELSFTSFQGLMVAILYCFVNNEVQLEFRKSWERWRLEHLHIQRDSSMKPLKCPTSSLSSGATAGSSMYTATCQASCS
GLP1R cytotox – cytotoxicity in counter-screen for GLP-1R inverse agonists; HEK293 cAMP-luciferase reporter cells, luminescence, 24 h; Potency, µM (highest dose often 38.3 µM), hits mostly inhibitors; 0.13% of 410,000 active; AID 624418;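 also: loss of luciferase light is scored as toxicity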
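A 23 nL compound transfer followed 12 hours of cell culture at 37 deg C; exposure then lasted 24 hr. Luciferase assay detection reagent was dispensed and plates read for luminescence after a 12 min room-temperature wait.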
PTHR1 agonist – PTHR1 (human) receptor agonism. Q03431. HEK293 GP2 PTHR1 cells, GloSensor cAMP luminescence, 1 h. AID 743266. 0.075% of 410,000 active. Potency, µM (top dose mostly 115 µM), most hits filed as activators; also: nearly all actives have a fitted effect of over 55% in size
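HEK-293-derived GP2 cells expressing PTHR1 and a GloSensor cAMP reporter, 3,000/well, plated overnight, given luciferin plus IBMX (each 0.5 mM as added) for 1 h at 37 °C, then compound for 1 h at 37 °C. Luminescence was read after 15 min at room temperature.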
GLP-1R inv ag – GLP-1 receptor (human) inverse agonism; Potency, µM (highest dose often 38.3 µM), actives largely listed as inhibitors; AID 624417; P43220; 1.6% of 410,000 active; HEK293 GLP-1R CRE-luciferase, luminescence, 24 h; GLP-1R form is constitutively active; also: nearly all actives have a fitted effect of over 55% in size
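Readout was luciferase luminescence, measured 12 min after detection reagent at room temperature. Beforehand, GLP-1R reporter HEK293 cells had sat 12 h, then received compounds for 24 hr at 37 deg C.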
Each line names hits and unclear results; the compound was inactive in the other large screens. Calls follow the shape of the dose curve; as a rule, active = well fitted curve in the direction sought with a large enough effect; inconclusive = small, poorly fitted or top-dose-only effect, or another doubt; inactive = no such curve, though single readings can be large; an effect the other way counts as inactive or inconclusive.

Cc1c(N=C2SCC(=O)N2/N=C/c2ccccc2Cl)c(=O)n(-c2ccccc2)n1C	PTHR1 agonist inconclusive
COc1ccc(N2CCN(C(=O)CSc3nnc(-c4cccnc4)n3-c3ccccc3)CC2)cc1	GLP-1R inv ag 11.2µM
CS(=O)(=O)c1ccc2nnn(OCC(=O)Nc3ccc(Br)cc3Br)c2c1	GLP-1R inv ag 10µM
CC(C)(C)n1nnnc1C(c1cccs1)N(Cc1ccc(Cl)cc1)CC1CCCO1 (configuration not stated)	GLP-1R inv ag 5µM
Cc1ccc(C(=O)C2CCN(C(=O)c3ccc(C)cc3)CC2)cc1	GLP-1R inv ag 8.9µM
Cc1ccc(Sc2ncccc2COC(=O)Nc2c(C)cccc2C)cc1	GLP-1R inv ag 7.9µM
CCOC(=O)c1ccccc1NC(=O)c1nn(-c2ccc(C)cc2)c(=O)n(C)c1=O	none (no result: GLP-1R agonist)
Cc1oc(C(C)(C)C)cc1C(=O)NC1CCN(Cc2ccccc2)CC1	GLP-1R inv ag 13µM
COc1ccccc1NS(=O)(=O)c1cccc(C(=O)NNC(=O)C(C)NC(=O)c2ccco2)c1 (configuration not stated)	none
CCOc1ccc(NC(=O)CSC2=Nc3ccccc3C3=NC(CC(=O)NCc4ccc5c(c4)OCO5)C(=O)N23)cc1 (configuration not stated)	PTHR1 agonist inconclusive (no result: GLP-1R agonist)
C/C(=N\NC(=O)c1cc2ccccc2cc1O)c1cc2ccccc2o1	GLP-1R inv ag inconclusive
CCCC[C@H](CC(=O)c1ccccc1)[C@@H](OC(C)=O)C(=O)Oc1c(C(C)C)cccc1C(C)C	GLP-1R inv ag 3.5µM
CC[C@H](CO)NCCN[C@@H](CC)CO	none (no result: GLP1R cytotox, PTHR1 agonist, GLP-1R inv ag)
Cc1nnc(N2CCC(C(=O)NCc3ccc(F)cc3)CC2)c2nn(-c3ccc(Cl)cc3)c(C)c12	PTHR1 agonist inconclusive (no result: GLP-1R agonist)
CC(C)=CCC/C(C)=C/CC/C(C)=C/CCC(=O)OC/C=C(\C)CCC=C(C)C	none (no result: GLP1R cytotox, PTHR1 agonist, GLP-1R inv ag)
CC[C@@H]1C(c2ccc(F)cc2)=NN(c2ccc(Br)cc2)[C@H]1C(=O)N1CCOC1=O	GLP-1R inv ag 10µM
COc1ccc(S(=O)(=O)N2CCCCCC2)cc1N(C)S(=O)(=O)c1ccc(Cl)cc1	GLP-1R inv ag 10µM
CC1(C)CC1C(=O)N/C(=C/CCCCSCC(N)C(=O)O)C(=O)O (configuration not stated)	none (no result: GLP1R cytotox, PTHR1 agonist, GLP-1R inv ag)
COc1ccccc1CNC(=O)CS(=O)(=O)Cc1ccccc1	none
COc1cccc(CC(=O)Nc2c(C(=O)N3CCN(c4ccccc4)CC3)oc3ccccc23)c1	GLP-1R inv ag inconclusive (no result: GLP-1R agonist)
Oc1ccc(/C=N/Nc2ccccc2)cc1	GLP-1R inv ag inconclusive
O=C(O)c1cc(S(=O)(=O)NCCOc2ccccc2)ccc1Cl	none
Cc1ccc(NC(=O)C(Cc2c[nH]c3ccccc23)NC(=O)OC(C)(C)C)c(C)c1 (configuration not stated)	GLP1R cytotox inconclusive, GLP-1R inv ag inconclusive (no result: GLP-1R agonist)
COc1ccccc1NC(=S)NC(=O)c1c(-c2ccccc2Cl)noc1C	GLP-1R inv ag 4µM
COC(=O)c1cc2oc3ccccc3c2n1Cc1ccccn1	GLP-1R inv ag 4.47µM
S=C(Nc1ccccc1)N1CCCCCC1	none
COc1ccc(C(=O)O/N=C(\N)Cc2ccc(Cl)c(Cl)c2)cc1OC	GLP1R cytotox 5.62µM, PTHR1 agonist inconclusive, GLP-1R inv ag inconclusive
COc1cc(CNC2CCCC2)cc(Cl)c1OCc1ccccc1F	GLP1R cytotox inconclusive, GLP-1R inv ag 3.5µM
Cc1ccccc1CN(C)C(C)C(=O)Nc1ccccc1F (configuration not stated)	GLP-1R inv ag 8.9µM
Cn1c(CNc2ccc(Cl)cc2)nnc1SCCN1CCCCC1	GLP-1R inv ag 3.98µM
CCN(C(=O)c1cnc(N2CCN(c3ncccn3)CC2)c2ccccc12)c1cccc(Cl)c1	GLP-1R inv ag 10µM
COc1ccc(C[C@@H]2OC3(C=CC(=O)C=C3)O[C@H]2Cc2ccc(OC)cc2)cc1	GLP1R cytotox 4.5µM, GLP-1R inv ag inconclusive
CN(Cc1ccccc1N1CCCC1)C(=O)c1cc2cc(Cl)ccc2o1	GLP-1R inv ag inconclusive
CCOC(=O)N1CCc2c(sc3c2C(=O)NC(c2cc(OC)c(OC)c(OC)c2)N3)C1 (configuration not stated)	none (no result: GLP-1R agonist)
CC(C)C[C@@H](CN1CCCC1CN1C(=S)NC[C@@H]1Cc1ccc(O)cc1)N1C[C@H](Cc2ccc(O)cc2)N(CC2CCCCC2)C1=S (some centres not stated)	GLP1R cytotox inconclusive, GLP-1R inv ag 11µM
Cc1cc(C)cc(NC(=S)N(Cc2ccc(Cl)cc2)Cc2ccc(C(=O)O)cc2)c1	GLP-1R inv ag inconclusive
OC(COc1ccc(Cl)cc1)CN1CCN(c2ccccn2)CC1 (configuration not stated)	GLP-1R inv ag inconclusive
O=C(Nc1ccc(S(=O)(=O)N2CCCCC2c2cccnc2)cc1)c1ccc(Br)cc1 (configuration not stated)	GLP-1R inv ag 10µM (no result: GLP-1R agonist)
Cn1c(Oc2ccc(F)cc2)c(C=O)c2ccccc21	GLP-1R inv ag 10µM
Nc1nc(-c2ccc(Br)cc2)cs1	GLP-1R inv ag inconclusive
COc1ccc(C)cc1NC(=O)C(Cc1ccccc1)NS(=O)(=O)c1ccc(Br)s1 (configuration not stated)	GLP-1R inv ag inconclusive (no result: GLP-1R agonist)
COc1cccc(C(=O)c2sc(NC(C)C)nc2N)c1	GLP1R cytotox inconclusive, GLP-1R inv ag 3.5µM
Cc1cc(O)c(/C=N/Nc2ccc(Cl)cc2)c(=O)o1	GLP-1R inv ag inconclusive
CC1=NN(C(=O)c2csc(C(C)C)c2)C(O)(C(F)(F)F)C1 (configuration not stated)	GLP1R cytotox inconclusive, GLP-1R inv ag 1.26µM
COc1ccc(CN2CCN(CCCCOc3ccc(Cl)cc3)CC2)c(OC)c1OC	GLP-1R inv ag 7.9µM
CC(C)N(Cc1ccccc1)C(=O)CN1C(=O)COc2ccc(S(=O)(=O)N3CCCCCC3)cc21	GLP-1R inv ag 7.9µM
Clc1ccc(/C=N/NC(=Nc2ccccc2)c2ccccn2)c(Cl)c1	GLP1R cytotox 10µM
Cn1c(NCCO)nc2c1c(=O)n(Cc1ccccc1Cl)c(=O)n2C	none (no result: GLP-1R agonist)
CC1(C)Cc2c(C#N)c(SCCOc3ccccc3)nc(N3CCOCC3)c2CO1	GLP-1R inv ag 13µM
CCOC(=O)c1cccc(NC(=O)CC2C(=O)N(c3ccc(Cl)cc3)C(=O)N2C2CCCC2)c1 (configuration not stated)	GLP-1R inv ag 13µM (no result: GLP-1R agonist)
Fc1ccc(Nc2nc(NCc3ccco3)c3ccccc3n2)cc1	GLP1R cytotox inconclusive, GLP-1R inv ag 3.55µM
CCN1C(=O)C(Cc2nc3ccccc3c(=O)n2-c2cccc(C)c2)c2ccccc21 (configuration not stated)	none (no result: GLP-1R agonist)
CCOC(=O)C1=C(C)N=c2s/c(=C\c3ccc(C(=O)O)cc3)c(=O)n2C1c1ccc(OC)cc1OC (configuration not stated)	GLP1R cytotox inconclusive
CCOC(=O)Nc1ccc2c(c1)N(CCCN(C)C)c1ccccc1CC2	GLP-1R inv ag 12.6µM
O=C(C/C=N\O)Nc1ccc(Oc2ccccc2)cc1	none

Compound activity: PubChem, National Center for Advancing Translational Sciences (NCATS)
